F508del corr: correctors of CFTR F508del function in bronchial epithelial cells; activity (quench increase), % at 7.58 µM; CFBE cells, YFP halide quenching; stimulated with forskolin plus potentiator P3; % fluorescence drop versus neutral controls; 350,000 compounds, 0.36% hits;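 active means mean added fluorescence quench of at least 8% versus neutral control, with both replicates also reaching 8%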;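 further: cells transiently co-express mutant CFTR-F508del with the halide-sensitive YFP; corrector assay measuring rescue of mutant channel to the surface after 24 h compound exposure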
ERAP1 HTS inh: inhibitors of human ERAP1 aminopeptidase; 340,000 compounds, 0.15% hits; inhibition, % at 10.7 µM; recombinant ERAP1, Leu-AMC fluorescence, 60 min;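 active means mean replicate inhibition of at least 30%, or all replicates individually reaching that 30% level; inactive means mean below 30% and not every replicate reaching it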;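 further: 0% = neutral control wells and 100% = L-leucinethiol positive control wells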
Target sequence (Q9NZ08 whole entry, looked up): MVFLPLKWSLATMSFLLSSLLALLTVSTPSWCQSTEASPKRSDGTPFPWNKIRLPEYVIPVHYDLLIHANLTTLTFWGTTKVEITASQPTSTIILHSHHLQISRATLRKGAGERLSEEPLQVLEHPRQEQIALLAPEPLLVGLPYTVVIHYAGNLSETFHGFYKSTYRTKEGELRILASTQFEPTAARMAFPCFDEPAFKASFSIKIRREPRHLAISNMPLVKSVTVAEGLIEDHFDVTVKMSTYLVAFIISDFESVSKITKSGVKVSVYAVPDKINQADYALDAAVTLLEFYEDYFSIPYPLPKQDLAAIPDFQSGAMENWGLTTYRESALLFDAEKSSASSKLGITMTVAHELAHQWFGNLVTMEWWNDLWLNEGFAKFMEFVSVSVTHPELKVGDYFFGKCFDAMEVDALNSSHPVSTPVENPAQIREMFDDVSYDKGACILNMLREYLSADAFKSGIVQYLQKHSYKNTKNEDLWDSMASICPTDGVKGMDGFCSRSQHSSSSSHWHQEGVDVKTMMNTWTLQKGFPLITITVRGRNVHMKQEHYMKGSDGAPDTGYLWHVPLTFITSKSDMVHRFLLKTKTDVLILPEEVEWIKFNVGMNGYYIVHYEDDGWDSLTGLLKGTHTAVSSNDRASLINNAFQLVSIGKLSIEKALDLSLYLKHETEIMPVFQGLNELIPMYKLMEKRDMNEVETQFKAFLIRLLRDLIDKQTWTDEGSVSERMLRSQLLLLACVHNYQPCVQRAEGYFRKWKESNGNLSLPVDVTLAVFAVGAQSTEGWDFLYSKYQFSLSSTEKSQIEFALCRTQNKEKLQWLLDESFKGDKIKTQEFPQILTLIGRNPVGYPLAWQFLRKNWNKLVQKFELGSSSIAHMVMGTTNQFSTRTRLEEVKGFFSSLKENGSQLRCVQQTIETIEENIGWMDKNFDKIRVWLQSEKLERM
Ecoli rRNA inh: inhibitors of bacterial rRNA selective over humanized ribosomes; 350,000 compounds, 1.6% hits; E. coli WT GFP vs humanized-ribosome RFP mutants, fluorescence, 24 h; active compounds read low; DMSO median 0, no signal -100; GFP signal change (wild-type ribosome), % (concentration not given with the values);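 active means significant combined selectivity score with lowered wild-type GFP, culture density cut under 30%, mutant RFP and density less affected; inactive means any of these conditions unmet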
ARNT TACC3 PPI: disrupts binding between human ARNT and TACC3; inhibition, % at 9.99 µM; 390,000 compounds, 0.66% hits; Q9Y6A5; AID 623870; AlphaScreen His-ARNT PAS-B/GST-TACC3 binding, luminescence; TACC3 fragment carries E629A point mutation;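 active means mean inhibition of replicates at least 50% and at least half of replicates each reaching 50%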;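 further: 0% = complete ARNT plus TACC3 wells and 100% = ARNT alone without TACC3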
PvdQ inh: P. aeruginosa PvdQ acylase inhibition. AID 488965. inhibition, % at 10 µM. 340,000 compounds, 0.063% hits. purified PvdQ acylase, fluorescence plate reader; in the data active means inhibition above about 30%, passing the limit was not always enough;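 further: 0% = vehicle neutral wells and 100% = reference inhibitor wells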
* hit, by the source's call; ! = not confirmed by another sample. Only some compounds are listed: those with a hit (about 2.1% of all), similar ones and a draw of the others.

Cc1c(CCC(=O)O)c(=O)oc2cc3occ(-c4ccc(F)cc4)c3cc12 was read as ARNT TACC3 PPI 37.7 and PvdQ inh 3.3.
`COc1cc(C(C[N+](=O)[O-])c2c(N)n(C)c(=O)n(C)c2=O)ccc1O` (stereo not given) gave F508del corr 1.9, ERAP1 HTS inh 5.1, Ecoli rRNA inh 0.8, ARNT TACC3 PPI -1.1 and PvdQ inh 0.7.
Screening O=C(CSc1c2c(nc3ccc(Cl)cc13)CCCC2)NCCCN1CCOCC1 returned ARNT TACC3 PPI -4.3 and PvdQ inh -4.8.
Screening c1ccc(N=NC2=NN(c3ccccc3)CS2)cc1 returned F508del corr -0.1, ERAP1 HTS inh -3.5 and Ecoli rRNA inh -29.5*.
Screening COc1ccc(-c2ccc3c(c2)C2CC3CCN2C(=O)C(C)(C)C)cc1 (stereo not given) returned F508del corr 0.1, ERAP1 HTS inh -1.1, Ecoli rRNA inh -29.9*, ARNT TACC3 PPI -4.6 and PvdQ inh -1.9.
For S=C1SCN(Cc2cccnc2)CN1Cc1ccccc1 the results were F508del corr -2.8, ERAP1 HTS inh -3.7, Ecoli rRNA inh -29.1*, ARNT TACC3 PPI -4.6 and PvdQ inh -5.6.
For CCOC(=O)N1CCN(c2nc(-c3cccs3)nc3ccccc23)CC1 the results were F508del corr 0.4, ERAP1 HTS inh 4.7, Ecoli rRNA inh -3.7, ARNT TACC3 PPI 7.5 and PvdQ inh -8.3.
Screening C[C@H]1CN([C@@H](C)CO)C(=O)c2cc(NS(=O)(=O)c3cn(C)cn3)ccc2O[C@@H]1CN(C)C returned F508del corr 1.5, ERAP1 HTS inh 1.4, Ecoli rRNA inh -2.3 and ARNT TACC3 PPI 3.3.
`C[C@H](CO)N1C[C@H](C)[C@@H](CN(C)S(=O)(=O)c2ccc(F)cc2)OCCCC[C@H](C)Oc2ccc(NS(=O)(=O)c3ccccc3)cc2C1=O` gave F508del corr 2.9, ERAP1 HTS inh 3.4, Ecoli rRNA inh -1.5 and ARNT TACC3 PPI 0.5.
`COC1=C(Nc2ccc(OC)cc2)C(=O)c2ccccc2C1=O` gave ARNT TACC3 PPI 52.6* and PvdQ inh -10.8.
Screening Cc1ccccc1C(=O)NNC(=O)Cc1cccc2ccccc12 returned F508del corr -3.6, ERAP1 HTS inh -2.9, Ecoli rRNA inh -40.8*, ARNT TACC3 PPI -0.7 and PvdQ inh 9.1.
`Cn1c(N)c(C(=O)COC(=O)c2cc(S(=O)(=O)N3CCCCC3)ccc2Cl)c(=O)n(C)c1=O` gave F508del corr 0.5, ERAP1 HTS inh -0.9, Ecoli rRNA inh -26.0, ARNT TACC3 PPI -1.2 and PvdQ inh -14.9.
For COc1cccc(S(=O)(=O)N2C[C@@H]3N[C@H](C2)C3c2ccc(-c3ccccc3F)cc2)c1 (stereo not given in full) the results were F508del corr 10.0*! and Ecoli rRNA inh 0.3.
Screening CN(Cc1ccno1)Cc1cn(C)nc1-c1ccc(Oc2ccccc2)cc1 returned F508del corr -3.4, ERAP1 HTS inh 29.0, Ecoli rRNA inh -33.7*, ARNT TACC3 PPI -7.2 and PvdQ inh -3.9.
Screening N#Cc1ccc(C(=O)N2CCC3CC2c2cc(-c4ccc(F)cc4)ccc23)cc1 (stereo not given) returned F508del corr -2.8, Ecoli rRNA inh -25.6*, ARNT TACC3 PPI -3.1 and PvdQ inh -7.8.
`CCC1=C(CC2NCCc3ccccc32)CC2c3cc(OC)c(OC)cc3CCN2C1` (stereo not given) gave F508del corr 10.1*, ERAP1 HTS inh -2.5, Ecoli rRNA inh 15.9 and PvdQ inh 18.4.
For O=C(NC12CC3CC(CC(C3)C1)C2)c1ccc(-c2ccccc2Cl)o1 the results were ARNT TACC3 PPI active and PvdQ inh -5.5.
Screening O=C(C[C@H]1CC[C@H]2[C@@H](COC[C@@H](O)CN2C(=O)Nc2ccc(Cl)cc2)O1)NC1Cc2ccccc2C1 returned F508del corr 0.3, ERAP1 HTS inh 2.4, Ecoli rRNA inh -54.4 and ARNT TACC3 PPI -0.2.
`CC(NCc1ccc(S(N)(=O)=O)cc1)C(=O)Nc1cc([N+](=O)[O-])ccc1Cl` (stereo not given) gave F508del corr 0.7, ERAP1 HTS inh 1.2, Ecoli rRNA inh -20.8*, ARNT TACC3 PPI 7.9 and PvdQ inh 15.4.

High-throughput results from PubChem.
